Experimental findings from PubChem BioAssay (NCI) are described below.

About 83,000 compounds went through this panel and 20% of them were active in at least one assay; those are over-represented in the sample as a whole.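 Results are percent growth after 48 hours of single-concentration exposure. 100 means growth as in untreated cells, lower positive values show inhibition; negative values down to -100 show cell death.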 Unmarked numbers belong to inactive results. Active and inactive are the calls of the source.

The assay relates to ACHN renal. As to the kind of experiment: NCI-60 one-dose screen, 48 h (100 = growth as untreated, 0 = no growth, -100 = all killed). As to conditions: 10 µM unless noted. As to the method:
Growth inhibition of the ACHN human tumor cell line is measured as a screen for anti-cancer activity. Cells are grown in 96 well plates and exposed to the test compound for 48 hours. Compounds are tested at a single concentration, which is 10^-5 M for most compounds. The reported endpoint is percent growth (GI% or GIPRCNT), where numbers from 0 - 100% represent growth inhibition, and numbers from -100% - 0 represent cell death. For example, a value of 40 represents 60% growth inhibition. A value of 0 means no net growth occurred over the course of the experiment. A value of -40 indicates 40% of cells at the beginning of the experiment died by the end of the experiment. A value of -100 means all cells are dead at the end of the experiment.
NCI-60 Human Tumor Cell Lines Screen was performed using the standard one-dose NCI protocol, which is described in more detail at https://dtp.cancer.gov/discovery_development/nci-60/default.htm.
Compounds with GIPRCNT values below 10 were considered active. Activity score was based on GIPRCNT using the following formula: […]
Score is 0 for GIPRCNT values of 100 or above, 50 for GIPRCNT values of 0, and 100 for GIPRCNT values of -100.
Regarding `O=C(Nc1cn[nH]c1-c1nc2ccc(CN3CCOCC3)cc2[nH]1)NC1CC1`, the growth is 36.1%.
As for `CCOc1cccc(/C=N/NC(=O)c2ccccc2Nc2ccnc(C(F)(F)F)c2)c1O`, the figure is 5.76% (active); as for `Clc1ccc2c(NCCNc3nc(N4CCCC4)nc4ccccc34)ccnc2c1`, -83% (active).
As for `C[N+](C)(CCOC(c1ccccc1)c1ccccc1)CC(=O)OCc1ccccc1`, the figure is 111%; as for `NC1=Nc2cc(OCCCN3Cc4ccccc4C3)c(OCC3CC3)cc2C12CCCC2`, 83.1%.
As for `CC(C)(C)c1cnc(CSc2cnc(NC(=O)C3CCNCC3)s2)o1`, the figure is 9.41% (active).
Consider `C1=C\COCc2cc(ccc2OCCN2CCCC2)Nc2nccc(n2)-c2cccc(c2)COC/1`, for which the growth is 3.85% (active).
With `Cc1cn(-c2cc(NC(=O)c3ccc(C)c(Nc4nccc(-c5cccnc5)n4)c3)cc(C(F)(F)F)c2)cn1`, the growth is 55.8%.
`COc1ccc(C2OC(c3cc(-c4cc5ccccc5o4)nn3-c3ccccc3)=NN2C(C)=O)cc1` (stereo not given): the growth is 99.3%.
As for `O=C(Cn1ccnc1)Nc1ccc(-c2nc3ccccc3s2)cc1`, the figure is 90.3%; as for `C[C@@H](Oc1cc(-n2cnc3ccc(CN4CCN(C)CC4)cc32)sc1C(N)=O)c1ccccc1C(F)(F)F`, 31.1%.
With `Cc1ccc(NC(=O)NC(=O)CSc2nc3ccccc3nc2C)cc1` the figure was 75.6%.
With `O=C(Cc1ccccc1)Nc1nnc(NC2CCN(c3nnc(NC(=O)Cc4ccccc4)s3)CC2)s1`, the growth was 103%.
With `Cn1cc(-c2ncnc3ccc(-c4cnc(Cl)c(NS(C)(=O)=O)c4)cc23)c2ccccc21` the figure was 13.3%.
With `CCCCCCCCCNCCCCCCCCC` the figure was 81.5%; with `COc1cc(NCCN(CC(C)C)CC(C)C)c2ncc(C)cc2c1`, 77.7%.
As for `Cc1[nH]c(/C=C2\C(=O)Nc3ccc(F)cc32)c(C)c1C(=O)NC[C@H](O)CN1CCOCC1`, the growth is 23.8%.
With `Cc1c(N)ccc(-c2ccc(N)c(C)c2S(=O)(=O)O)c1S(=O)(=O)O` the figure was 108%; with `CCCCCCCC12Cc3ccccc3C1=Nc1c(c3ccccc3n1C)C2=O` (stereo not given), 93.3%; with `COC(=O)c1[nH]cnc1/N=N/N(C)CCO`, 103%.
`COc1cc2c(Oc3ccc(NC(=O)C4(C(=O)Nc5ccc(F)cc5)CC4)cc3F)ccnc2cc1OCCCN1CCOCC1`: the growth was -4.14% (active).
With `COC(=O)C1=C(C(=O)OC)C23C=C(C)C1C2=C(C)C1(CC1)[C@@](C)(O)C3=O` (stereo not given in full) the figure was 3.21% (active); with `COc1cc(N2CCC(N(C)C)CC2)ccc1Nc1ncc(Cl)c(Nc2ccccc2P(C)(C)=O)n1`, 1.69% (active).
Take `OCCNC(=S)Nc1ccc(-c2nc(N3C[C@H]4CC[C@@H](C3)O4)c3cccn3n2)cc1`: the growth is 6.16% (active).
For `COc1ccc(-c2nocc2-c2cc(OC)c(OC)c(OC)c2)cc1`, the growth was 39.6%.
With `Cn1cnc2c(F)c(Nc3ccc(Br)cc3Cl)c(C(=O)NOCCO)cc21` the figure was 52.1%; with `CCOC(=O)c1sc(NC(=O)COc2ccc(/C=C3\Cc4ccc(Cl)cc4C3=O)cc2)nc1C`, 102%; with `CCOC(=O)C1=C(C)NC(=O)NC1c1cc(=O)oc2ccc(C)cc12` (stereo not given), 114%.
As for `C=CC(=O)Nc1cccc(Nc2nc(Nc3ccc(N4CCN(C(C)=O)CC4)cc3OC)ncc2C(F)(F)F)c1`, the figure is 5.26% (active).
With `CCN(CC)CCNC(=O)c1c(C)[nH]c(/C=C2\C(=O)Nc3ccc(F)cc32)c1C` the figure was -12.8% (active); with `CCCCOc1nc2cc(Cl)ccc2cc1/C=C/c1cc(/C=C/c2cc3ccc(Cl)cc3nc2OCCCC)n(-c2ccccc2)n1`, 75.6%.
With `CC(=O)OCCC/C(=C\c1ccc2ccccc2c1)[N+](=O)[O-]`, the growth is -92.6% (active).
As for `COc1ccc2c(c1)cn1c3ccc(O)cc3nc(N)c21`, the figure is 27.4%.
With `COc1cc2nccc(Oc3ccc(NC(=O)C4(C(=O)Nc5ccc(F)cc5)CC4)cc3)c2cc1OC` the figure was 4.85% (active); with `C/C(=C(/c1ccc(Cl)cc1)c1ccc(OCCN2CCCCCC2)cc1)c1ccccc1`, 96.3%.
With `COC(=O)CCCNc1c(-c2c(O)c(O)cc3c(O)c(-c4c(C)cc5c(-c6nc7ccccn7c6NCCCC(=O)OC)c(O)c(O)cc5c4O)c(C)cc23)nc2ccccn12`, the growth is 78.7%.
For `COc1cc2c(cc1OCCCCN1CCN(CC(=O)Nc3ccc(Cl)cc3C(=O)c3ccccc3Cl)CC1)N=CC1CCCN1C2=O` (stereo not given), the growth was -92.4% (active).
As for `C/C(=N\NC(=O)Cn1c(-c2ccc(S(C)(=O)=O)cc2)nc2ccccc21)c1ccc(Cl)cc1`, the figure is 93.6%; as for `Cc1sc2c(c1C)c(=O)nc1c(-c3nc4ccccc4s3)n[nH]n12`, 101%.
Consider `c1cc(OCCN2CCCCC2)cc(-c2n[nH]c3ccc(-c4ncn[nH]4)cc23)c1`, for which the growth is 62.7%.
